Screening data: PubChem BioAssay, several laboratories
RN4220 kill: growth inhibition of S. aureus RN4220, primary screen, OD600; 16 h; inhibition, % (no concentration beside the values); 330,000 tested, 0.33% active; in the data active means inhibition above about 85%;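 further: plate controls were untreated cells for no effect and reference antibiotic for full effect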
PfHsp40 rescue: rescue of yeast from PfHsp40 toxicity, primary screen, S. cerevisiae, ATP luminescence; S. cerevisiae expressing PfHsp40, growth rescue; growth rescue, % at 12.5 µM; 340,000 tested, 0.68% active; in the data active means growth rescue above about 28%, passing the limit was not always enough; inconclusive means no clear call, values can overlap the other calls;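 further: yeast W303a lacking pdr1 and pdr3 grown in galactose medium; growth measured after three days at 30 °C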
MazF activator: activators of E. coli MazEF toxin-antitoxin RNase, primary screen, biochemical, fluorescence, uHTS. Endoribonuclease toxin MazF (Escherichia coli (strain K12)), P0AE70. FAM/BHQ RNA-DNA oligo cleavage fluorescence, 5 h. activation, % at 20 µM. 350,000 tested, 0.32% active. AID 504720, 2011; in the data active means activation above about 50%
Target sequence (P0AE70 whole entry, looked up): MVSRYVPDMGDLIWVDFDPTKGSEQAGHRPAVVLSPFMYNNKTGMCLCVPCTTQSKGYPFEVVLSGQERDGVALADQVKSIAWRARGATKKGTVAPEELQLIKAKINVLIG
ugtP null kill: growth inhibition of ugtP-null S. aureus, primary screen, RN4220 ugtP deletion, OD600; 16 h; growth inhibition, % (no concentration beside the values); 330,000 tested, 0.54% active; in the data active means growth inhibition above about 68%;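 further: plate controls were untreated wells for no effect and antibiotic for full effect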
TcdB GH inh: TcdB glycohydrolase inhibitors, primary screen, biochemical, single point, plate reader; Toxin B (Clostridioides difficile), P18177; TcdB glycohydrolase enzymatic assay; inhibition, % at 9.99 µM; 350,000 tested, 0.24% active; in the data active means inhibition above about 10%
Mtb hypoxia inh: PubChem AID 1159583 | M. tuberculosis hypoxia-regulated fluorescent reporter, fluorescence | fluorescence inhibition, % (test concentration not listed) | 300,000 tested, 0.1% active; in the data active means fluorescence inhibition mostly above about 23%, no sharp cut-off; inactive means mostly below about 17%
* marks the source's active call; other numbers are inactive results; ? = inconclusive; / = no result given; + = active, no number. Sampled rows, rich in hits. Any-hit rate of the full collection: about 1.3%.

SMILES | RN4220 kill | PfHsp40 rescue | MazF activator | ugtP null kill | TcdB GH inh | Mtb hypoxia inh
COC(=O)C1=C(c2ccc(-c3ccccc3)c(F)c2)C[C@@H]2CC[C@H]1N2C(=O)N1CCCCC1 | / | 18 | 8 | / | -7 | /
O=C1c2ccccc2C(O)(c2ccccc2)N1c1ccc([N+](=O)[O-])cc1Cl (configuration not stated) | 4 | 205* | 0 | -5 | -1 | 19
CCOC(=O)CSc1nc2ccc(C)cc2cc1C#N | 1 | 0 | 296* | 7 | 1 | -17
O=C(C[C@H]1C[C@H]2c3cc(NC(=O)C4CCC4)ccc3O[C@H]2[C@@H](CO)O1)NCC1CC1 | / | / | / | / | 1 | /
O=C(Nc1ccccc1SC(=O)c1ccccc1)c1ccccc1 | / | / | 3 | / | 2 | /
CCCc1cc(C(=O)NNC(=S)NCC2CCCO2)cs1 (configuration not stated) | 5 | 69* | -2 | 5 | / | 7
Cc1ccc(NC(=O)c2ccc(NCCN)c([N+](=O)[O-])c2)cc1 | 1 | 0 | 13 | -8 | 1 | /
O=C(NN=Cc1ccc2c(c1)OCO2)c1ccco1 | 1 | / | / | -1 | / | 2
O=C(C[C@@H]1CC[C@H](NC(=O)c2cccc(F)c2)[C@H](CO)O1)NCc1ccc(Oc2ccccc2)cc1 | / | / | / | / | 1 | /
CN(C)S(=O)(=O)c1ccc(-c2csc(NN=Cc3ccco3)n2)cc1 | 7 | / | / | 16 | / | 7
O=C(O)c1ccc(-[n+]2c(-c3ccccc3)cc(-c3ccccc3)cc2-c2ccccc2)cc1 | -1 | -2 | 3 | -3 | 0 | 5
CCc1ccc(NC(=O)COC(=O)/C=C/c2c(C)nn(C3CCS(=O)(=O)C3)c2Cl)cc1 (configuration not stated) | 6 | 59* | 5 | 5 | 1 | 0
COc1ccc2nc(SCC(=O)N3CC(=O)Nc4ccccc43)c(C#N)cc2c1 | -4 | 8 | 58* | 5 | / | 0
COc1ccc(Cl)cc1C(=O)NNC(=S)NC(=O)c1cc(-c2ccccc2)nc2ccccc12 | 93* | 1 | 2 | 97* | / | 4
Cc1ccc(Oc2ccc(NC(=O)CSc3n[nH]c(N)n3)cc2)cc1 | 1 | -1 | 2 | 91* | / | 2
COc1ccc(N2C(=O)c3cccc4cccc(c34)C2=O)cc1 | 4 | -1 | 7 | 2 | 1 | 13
CSCCC(NC(N)=O)C(=O)NCc1ccc(Cl)cc1 (configuration not stated) | 2 | 80* | -1 | 7 | / | 16
Cc1ccccc1NC(=O)CN1C(=O)NC(C)(c2ccc3c(c2)OCO3)C1=O (configuration not stated) | -9 | 35* | 3 | 0 | / | 26
COc1ccc(C)cc1NC(=O)C(=O)NN=C(C)CC(=O)Nc1cccnc1 | 5 | / | / | 0 | / | 0
COc1cc(/C=N/Nc2nc3ccccc3[nH]2)ccc1O | / | 0 | -2 | / | 20* | /
COc1cccc(-c2cc(C(=O)Nc3cc(C)n(Cc4ccc(Cl)cc4)n3)no2)c1 | -5 | -1 | 51* | -15 | 0 | 14
CC(=O)c1ccc(C(=O)Nc2nnc(-c3ccc(Cl)cc3)o2)cc1 | 98* | 0 | 4 | 99* | -6 | 2
Cc1ccc(C)c(S(=O)(=O)NCC(=O)Nc2sc3c(c2C(N)=O)CCC(C)C3)c1 (configuration not stated) | -1 | 2 | 56* | 1 | / | /
S=c1nc(-c2cccc(Cl)c2)[nH][nH]1 | 2 | -1 | 1 | -2 | 14* | -10
COC(=O)C1=C(c2cc3ccccc3o2)CC2CCC1N2C(=O)NC(C)C (configuration not stated) | 3 | / | / | 4 | / | 4
SMILES | RN4220 kill | PfHsp40 rescue | MazF activator | ugtP null kill | TcdB GH inh | Mtb hypoxia inh
CCCCOc1ccc(C)cc1CN(CCO)CCO | 6 | 0 | 0 | 4 | / | -3
COC(=O)c1cc(CNC(=O)c2ccccc2Cl)ccc1OC | 0 | 47* | 10 | 0 | 1 | -1
COc1ccccc1-c1ccc([C@H]2[C@@H](CO)N[C@@H]2CNC(=O)C2CCCC2)cc1 | / | / | / | / | -2 | /
O=C(Nc1ccccc1)c1ccc(Br)c(S(=O)(=O)Nc2ccccn2)c1 | 0 | 48* | 2 | -3 | 1 | 14
CCCNC(=O)C[C@H]1CC[C@@H]2[C@H](COc3ccc(NC(=O)c4ccc(Cl)cc4)cc3C(=O)N2C)O1 | / | / | / | / | 15* | /
Cc1c(N)c(C)c([N+](=O)[O-])c(C)c1[N+](=O)[O-] | 13 | 2 | 6 | 17 | 0 | 14
CCCNC(=O)N1CC[C@@H]2[C@H]1c1cc(-c3ccc(OC)cc3)ccc1N(C)[C@H]2CO | / | / | / | / | 4 | /
CCN1CCN(C(=O)C2CCN(C(=O)Nc3ccccc3)CC2)CC1 | 3 | -1 | 8 | 5 | 1 | 7
Cc1cc(/C=C2\SC(=S)N(C)C2=O)c(C)n1-c1ccccc1O | 24 | 1 | -47 | -7 | 0 | 6
Oc1ccccc1C=NN=Cc1c(O)ccc2ccccc12 | / | -1 | + | / | -1 | /
CCN1C(=O)/C(=C/c2ccc3c(c2)CCN3CCCCl)C(=O)NC1=S | 0 | 0 | 4 | 0 | 0 | -5
COCC(=O)N(C)C[C@@H]1Oc2ncc(-c3ccccc3C)cc2C(=O)N([C@H](C)CO)C[C@H]1C | / | / | / | / | 0 | /
Cc1ccc(OCC(O)CN2C(=O)NC(C)(C)C2=O)cc1C (configuration not stated) | 10 | 1 | 2 | -4 | 2 | /
C=CCC[C@@H](Cc1ccc(F)cc1)C(=O)OC[C@@H](Cc1c[nH]c2ccccc12)NC(=O)[C@H](CC=C)CC(=O)NCCO | / | 14 | 3 | / | 2 | /
CN(C)c1ccc(C=c2c3cc(O)ccc3n3c2cc(-c2ccccc2)[n+]3C)cc1 | / | 295* | -19 | / | 6 | /
COc1ccc2cc(C#N)c(SCC(=O)Nc3nonc3C)nc2c1 | 3 | 0 | 22 | -10 | 0 | 14
CCn1cc(C(=O)O)c(=O)c2cc(F)c(N3CCN(C(=S)NC(=O)c4ccc(F)c(F)c4)CC3)cc21 | 100* | -1 | -6 | 100* | 5 | 9
O=C(NN=Cc1ccccc1C(F)(F)F)c1ccc2nc[nH]c2c1 | -3 | / | / | -6 | / | -2
COc1ccc(CSCCNC(=S)Nc2ccccc2)cc1Cl | 16 | 45* | 3 | -2 | -1 | 14
C=CCN(c1ccccc1)S(=O)(=O)c1cccc(C(=O)NNC(=O)c2ccccc2O)c1 | 11 | 92* | 3 | 6 | 1 | 8
O=C(N/N=C/c1ccc([N+](=O)[O-])o1)c1ccc(NS(=O)(=O)c2cccs2)cc1 | / | -2 | 3 | / | 2 | /
O=C(O)c1ccc(NN=Cc2ccc(-c3cccc(Cl)c3)o2)cc1 | 78 | / | / | 49 | / | 7
CCCn1nc(-c2ccccc2)c2nc3ccccc3nc21 | / | / | + | / | / | /
COc1ccc(S(=O)(=O)N2CCC[C@H]2C(=O)N2CCC[C@H]2C(=O)NCc2ccccc2)cc1C | / | / | / | / | 4 | /
CN(C)c1ccc(C=C2C=Cc3ccccc32)cc1 | -4 | -1 | 98* | -4 | 1 | 1
COc1cc(/C=N/NC(=O)C2COc3ccccc3O2)ccc1O (configuration not stated) | / | -1 | -4 | / | 14* | /
COc1cc2[nH]c(=S)nc(NCCC(C)C)c2cc1OC | 3 | -1 | 13 | 6 | 10* | 4
